FBW7 activator = human FBW7 E3 ligase activation, primary screen; Q969H0; AlphaScreen FBW7–phospho-cyclin E peptide binding, activator screen; normalized activity (activation), % at 26.1 µM; 650,000 tested, 0.13% active; AID 1259310; in the data active means normalized activity above about 1.9%;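 further: purified mutant Fbw7 with reduced substrate affinity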
Target sequence (Q969H0 whole entry, looked up): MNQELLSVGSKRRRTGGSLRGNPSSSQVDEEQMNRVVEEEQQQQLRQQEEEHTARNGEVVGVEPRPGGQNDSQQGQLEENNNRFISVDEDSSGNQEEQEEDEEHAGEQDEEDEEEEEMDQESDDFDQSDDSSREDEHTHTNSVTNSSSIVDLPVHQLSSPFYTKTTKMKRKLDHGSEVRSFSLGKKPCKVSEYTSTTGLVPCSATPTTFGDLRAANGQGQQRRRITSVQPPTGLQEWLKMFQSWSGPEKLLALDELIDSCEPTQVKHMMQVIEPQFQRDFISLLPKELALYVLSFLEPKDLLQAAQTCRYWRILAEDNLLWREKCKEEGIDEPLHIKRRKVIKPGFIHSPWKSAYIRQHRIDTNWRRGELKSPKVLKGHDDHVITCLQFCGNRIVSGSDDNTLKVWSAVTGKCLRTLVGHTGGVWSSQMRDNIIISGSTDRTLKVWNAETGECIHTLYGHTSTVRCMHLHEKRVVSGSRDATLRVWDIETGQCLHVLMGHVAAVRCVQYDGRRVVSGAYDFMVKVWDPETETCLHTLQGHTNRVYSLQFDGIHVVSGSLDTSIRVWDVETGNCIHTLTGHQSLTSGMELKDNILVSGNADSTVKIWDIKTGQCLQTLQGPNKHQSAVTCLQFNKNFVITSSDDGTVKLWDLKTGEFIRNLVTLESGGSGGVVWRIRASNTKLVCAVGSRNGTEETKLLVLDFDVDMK
TEAD-YAP block = TEAD-YAP interaction inhibition | 640,000 tested, 1.4% active | inhibition, % at 9.12 µM | HEK-TIYL cells, TEAD-Gal4/YAP UAS-luciferase luminescence; in the data active means inhibition above about 32%;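 further: 0% = median of test compound wells and 100% = reference inhibitor wells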
MITF primary = inhibitors of human MITF. AlphaScreen MITF homodimerization, bead proximity signal. inhibition, % at 2.6 µM. 650,000 tested, 0.91% active; in the data active means inhibition above about 50%;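 further: 0% = vehicle wells with protein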
GPR151 ag = activators of human GPR151; Q8TDV0; 650,000 tested, 1% active; AID 1508602; PathHunter beta-arrestin GPR151 cells, luminescence; activation, % at 11.2 µM; in the data active means activation above about 4.9%;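 further: 0% = median of compound wells and 100% = cells with positive control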
Numbers without * were called inactive; ! = a repeat was not active. Only some compounds are listed: those with a hit (about 3.5% of all), similar ones and a draw of the others.

SMILES | FBW7 activator | TEAD-YAP block | MITF primary | GPR151 ag
N.N.N.N.N.N.N.N.N.N.N.N.N.N.O.O.[Cl-].[Cl-].[Cl-].[Cl-].[Cl-].[Cl-].[Ru+2].[Ru+2].[Ru+2] | 0.6 | 40.8* | 46.9 | 0.4
O=C(O)CSc1nc(-c2ccccc2)cc(C(F)F)n1 | -0.1 | 1.4 | -2.8 | -1.0
Cc1c(C(=O)OCC(C)C)[nH]c2c1C(=O)CCC2 | 0.1 | -34.8 | 1.9 | 0.0
CC(C)(C)CC(=O)N1CCc2cc(-c3csc(NC(=O)c4cccnc4)n3)ccc21 | 0.2 | 35.8* | 2.2 | -0.4
Cc1ccc2nc(C)c(C(=O)NCC(F)(F)F)n2c1 | 1.9* | 0.4 | 17.8 | 0.1
Cc1cccc(Nc2ccc(NCCNC(=O)c3ccc(F)cc3)nn2)n1 | 0.3 | 15.4 | 8.1 | 1.1
CCOc1ccc(/C=C2/C(=O)ON=C2C)cc1Br | 0.0 | -10.5 | 54.8* | 0.0
Cc1ncn(-c2ccc(Nc3nccc(-c4cccc(S(C)(=O)=O)c4)n3)cc2)n1 | 0.0 | 47.2* | -6.3 | -0.4
CCOc1cc2c(cc1OCC)C(c1cc(OC)c(OC)cc1OC)NCC2 (configuration not stated) | 0.8 | 1.6 | 8.4 | -0.7
O=C(O)CCN1C(=O)/C(=C/c2ccc([N+](=O)[O-])o2)SC1=S | -0.2 | 20.9 | 56.3* | -1.0
CC(C)N(C(C)C)S(=O)(=O)c1ccc(NCCc2ccc(S(N)(=O)=O)cc2)nc1 | -0.1 | 0.4 | -5.5 | -1.8
O=C(Cc1ccc(O)cc1)NNC(=O)Nc1ccc(Br)cc1Cl | 0.2 | -5.4 | -3.4 | -0.2
Cc1cccc(C(=O)Nc2cccc(-c3nc4ccccc4s3)c2)c1 | -0.1 | -0.2 | -7.0 | 0.2
CCCC(=O)NC(c1ccco1)c1c(O)ccc2ccccc12 (configuration not stated) | -0.1 | 1.2 | 10.8 | -1.2
c1ccc2c(Nc3nc(Nc4ccc5c(c4)OCO5)c4ncn(-c5ccsc5)c4n3)nccc2c1 | -0.1 | 49.4* | 3.8 | 0.7
COc1ccc(S(=O)(=O)N2c3ccc(F)cc3CCC2C)cc1 (configuration not stated) | -0.1 | 56.0* | -16.1 | 0.7
COc1ccc(/C=C2/SC(=S)N(CCC(=O)O)C2=O)cc1 | -0.2 | 57.8* | 1.4 | 0.9
O=C(O)c1cc(N2C(=O)/C(=C\c3ccco3)SC2=S)ccc1O | -0.2 | -2.7 | 81.2* | 1.0
O=C(CN1CCc2ccccc2C1)c1ccc2cc[nH]c2c1 | -0.1 | -64.1 | -3.3 | 1.2
CCOC(=O)c1sc2ncnc(Nc3ccc(C)cc3C)c2c1C | 0.0 | 54.6* | 3.6 | -0.2
COc1ccc(OC)c(-n2c(SCC(=O)N3CCCc4ccccc43)nc3c(c2=O)SCC3)c1 | 0.0 | 0.5 | 12.2 | 0.4
CC1(C)CC(C(CC#N)Cc2ccccc2)CCO1 (configuration not stated) | -0.2 | 3.5 | 3.6 | 1.4
COc1ccc(OC)c(Nc2ncnc3c2cnn3-c2cccc(C)c2)c1 | 0.0 | 41.9* | -7.6 | 0.3
CC1CS(=O)(=O)N(c2cccc(C(=O)N3CCCc4ccccc43)c2)C1=O (configuration not stated) | 0.3 | 1.3 | 16.8 | -2.0
CCn1c2c(n[n+]1[O-])C(=O)c1ccccc1C2=O | -0.3 | 100.7* | -0.5 | -5.3
SMILES | FBW7 activator | TEAD-YAP block | MITF primary | GPR151 ag
COc1cccc(N2C(=O)CC(NCCc3ccc(S(N)(=O)=O)cc3)C2=O)c1 (configuration not stated) | 0.1 | -2.4 | -3.5 | -0.4
COc1ccc(-c2cc(C(F)(F)F)c3nc(OC(C)C(C)=O)oc3n2)cc1OC (configuration not stated) | 0.0 | 80.8* | -1.2 | 1.5
COc1cc(OC)cc(-c2nc(-c3ccccc3)no2)c1 | -0.1 | -5.1 | 15.5 | -2.3
COCC(=O)N1CCC(C(Cc2ccccc2F)N(C)Cc2cn(C)nc2C)CC1 (configuration not stated) | 0.0 | -3.0 | 4.0 | -1.6
Cc1nc(C)n(-c2ccc(Nc3ncc(F)c(-c4cccc(N5CCOCC5)c4)n3)cc2)n1 | -0.1 | 14.3 | 10.3 | 0.1
COC(=O)C1=C(C)NC(=O)NC1c1cn(-c2ccccc2)nc1-c1ccc(F)cc1 (configuration not stated) | -0.1 | 11.3 | -1.3 | 2.2
Cc1ccc2nc(/C(C#N)=C/c3cc4c(cc3[N+](=O)[O-])OCO4)[nH]c2c1 | -0.1 | -8.8 | 1.9 | 1.6
O=C(N/N=C/c1cc([N+](=O)[O-])ccc1O)c1ccc2ccccc2n1 | -0.1 | -5.3 | -2.2 | -0.7
Cc1cccc(NC(=O)CSc2nc3cc4c(cc3cc2C#N)OCCO4)c1 | -0.2 | 57.0* | 2.6 | 0.0
Cn1c(SCC(=O)O)nnc1-c1ccccc1O | -0.2 | 44.2* | 5.0 | 1.1
COc1ccccc1N1C(=O)NC(=O)/C(=C\c2ccco2)C1=O | -0.6 | 0.4 | 62.4* | -0.4
CCOc1ccccc1CN1CCN(Cc2cccn2-c2ccccn2)CC1CCO (configuration not stated) | -0.1 | 7.0 | 17.1 | -0.9
Cc1cccc(NC(=O)C(=O)NC2CCCCCC2)c1 | -0.1 | -52.1 | -0.2 | -1.1
CN(C)CCNc1nc(-c2ccc(C(C)(C)C)cc2)nc2ccccc12 | 0.3 | 37.1* | 9.3 | -0.8
CNC(=O)c1ncccc1Nc1cc(Nc2ccc3c(c2)CC(=O)N3)ncc1C(F)(F)F | 0.6 | 7.5 | 0.3 | 0.1
COC(=O)C1=C(C)NC2=C(C(=O)CC(c3cccs3)C2)C1c1ccsc1 (configuration not stated) | 0.8 | 32.9* | 9.3 | -0.5
CCN1CCN(c2ncc3c(n2)CC(c2cc(OC)c(OC)c(OC)c2)CC3=O)CC1 (configuration not stated) | 0.1 | 47.0* | -6.9 | 0.3
Oc1c(C(Nc2cccc(C(F)(F)F)c2)c2ccccn2)ccc2cccnc12 (configuration not stated) | -1.1 | 27.4 | 51.0* | 3.4
C=CCc1cccc(/C=N/NC(=O)C[n+]2ccccc2)c1O | -0.2 | 60.4* | 28.6 | -0.9
COCCCNc1nccn2c(-c3cccc(NC(C)=O)c3)cnc12 | 0.4 | 90.3* | 17.2 | -4.9
CCCCc1ccc(-c2nc(Nc3cc(Sc4ccc(F)cc4)cc([N+](=O)[O-])c3)c3ccccc3n2)cc1 | 0.3 | 57.3* | 10.1 | 1.0
Cc1ccccc1Nc1nc(Cl)c(C=O)s1 | 0.3 | 39.9* | 6.4 | -0.4
N[n+]1cnn(CC(=O)c2ccc(Cl)cc2Cl)c1 | 0.1 | 2.6 | -16.3 | 1.1
Fc1ccc(-c2cnc3ccc4ccncc4c3c2)cc1 | 0.2 | -8.5 | 15.9 | 0.1
Cc1ncn(-c2ccc(Nc3ncc4cccc(N5CCOCC5)c4n3)cc2)n1 | -0.3 | 48.5* | 0.6 | 0.2
SMILES | FBW7 activator | TEAD-YAP block | MITF primary | GPR151 ag
COc1ccc(CCNC(=O)C(=O)Nc2ccc(Cl)cc2)cc1 | 0.0 | -0.7 | -2.4 | 0.7
O=C1CCCC2=C1C(c1cccs1)c1c(n[nH]c1-c1ccc([N+](=O)[O-])cc1)N2 (configuration not stated) | 0.0 | 41.6* | -1.2 | 0.3
O=C(c1cc(-c2ccncc2)nc2ccccc12)N1CCN(c2ccccn2)CC1 | -0.3 | 57.7* | -16.4 | 0.7
COc1cc(C2NC(=O)c3c(sc4c3CCN(C)C4)N2)ccc1O (configuration not stated) | -0.1 | 15.8 | 2.7 | -0.1
CC(=O)CSc1nc(C2CC2)cc(C(F)(F)F)c1C#N | 2.7* | 14.5 | 11.2 | -0.5
O=C1N/C(=C/c2cccc([N+](=O)[O-])c2)C(=O)N1Cc1ccc(Br)cc1 | 0.0 | 15.5 | 3.2 | 0.9
O=C(O)c1cccc(NC(=O)c2ccc(-c3ccccc3)cc2)c1 | 0.1 | 41.2* | -3.7 | 2.8
